Test results as given in PubChem BioAssay (Tox21).
Inconclusive results are not listed. Unmarked numbers belong to inactive results. Calls of active or inactive are those of the source. Calls follow the shape of the full dose curve.

Assay: qHTS assay for small molecules that induce genotoxicity in human embryonic kidney cells expressing luciferase-tagged ATAD5 - cell viability (AID 651634); also: nearly all actives have a fitted effect of over 25% in size
Settings: HEK293T ATAD5-luc cells viability, CellTiter-Fluor, 15.5 h; series mostly up to 83.3 µM; activity, negative = cytotoxicity: at the top concentration
Excerpt: National Center for Advancing Translational Sciences [NCATS]
NIH Chemical Genomics Center [NCGC]
U.S. Environmental Protection Agency [EPA]
National Institutes of Environmental Health Sciences [NIEHS]
National Toxicology Program [NTP]
U.S. Food and Drug Administration [FDA]
Enhanced Level of Genome Instability Gene 1 (ELG1; human ATAD5) protein levels increase in response to various types of DNA damage. Using a luciferase reporter-gene tagged with ElG1, a cell-based assay [developed by Kyungjae Myung, NHGRI, NIH] was used to measure the induction of ATAD5 in human embryonic kidney cells (HEK293T). So, increase in luciferase activity can be used to identify the compounds that cause genetic stress. In addition to genotoxicity, these cells were also used to test for cytotoxicity by measuring the protease activity within live cells.
Tox21 Assay Protocol Summary:
For cytotoxicity screening, 2,000 cells in 5 uL/well were dispensed into white, solid-bottom 1536-well plates using a Multidrop Combi (Thermo Scientific) dispenser. Following transfer of 23 nL compound or DMSO vehicle by a pin tool, the plates were incubated 15.5 hr at 37C and 5% CO2. 1 ul CellTiter-Fluor reagent (Promega, Madison, WI) was then added to each plate and following 30 min incubation at 37C, fluorescence intensity was quantified on a ViewLux CCD-based plate reader.
% is scaled to controls: 0 for no effect and ±100 for the full control effect; potency is read from the fitted curve at half-maximal effect.

Row | Compound | activity, negative = cytotoxicity | Potency
1 | C=Cc1c(C)c2cc3[nH]c(cc4nc(cc5nc(cc1[nH]2)C(C)=C5CCC(=O)O)C(CCC(=O)O)=C4C)c(C)c3C=C | -5.1% | –
2 | CC(=O)SCc1ccco1 | 6.99% | –
3 | CC(C(=O)O)c1ccc(C(=O)c2ccccc2)s1 (stereo not given) | 19.9% [at 39.1 µM] | –
4 | Oc1ccc(Cc2ccccc2)cc1 | 6.42% | –
5 | Nc1cnn([C@@H]2O[C@H](CO)[C@@H](O)[C@H]2O)c(=O)n1 | 3.03% | –
6 | COc1ccc(OC)c(OC)c1 | 10.6% | –
7 | Nc1nc(CC(=O)O)cs1 | -12.1% [at 95.3 µM] | –
8 | Cn1c(=O)c2c(ncn2CC(O)CO)n(C)c1=O (stereo not given) | -14.8% [at 39.1 µM] | –
9 | O=C(O)Cc1sc(-c2ccccc2)nc1-c1ccc(Cl)cc1 | – | inactive
10 | CC(=O)NCCCS(=O)(=O)O | 10.4% | –
11 | COc1cc(C(C)(C)C)c(O)c(C(C)(C)C)c1 | 16.7% | –
12 | CC(C)(C)c1cc(CCC(=O)OCC(COC(=O)CCc2cc(C(C)(C)C)c(O)c(C(C)(C)C)c2)(COC(=O)CCc2cc(C(C)(C)C)c(O)c(C(C)(C)C)c2)COC(=O)CCc2cc(C(C)(C)C)c(O)c(C(C)(C)C)c2)cc(C(C)(C)C)c1O | 1.51% [at 39.1 µM] | –
13 | CCOC(=S)SSC(=S)OCC | – | inactive
14 | CN(C)CCCNCCCN | -4.38% | –
15 | CCN(CC)C(C)=O | 6.03% [at 95.3 µM] | –
16 | CC(=O)OC/C=C/c1ccccc1 | 19.4% | –
17 | CCCCCCCCCCCCCCC1CO1 (stereo not given) | 9.85% | –
18 | O=C(O)COC(=O)Cc1ccccc1Nc1c(Cl)cccc1Cl | -6.5% [at 39.1 µM] | –
19 | CCOC(=O)CC(C)C | 6.39% | –
20 | CN1CCC[C@@H]1c1cccnc1 | 17.1% | –

Row | Compound | activity, negative = cytotoxicity | Potency
21 | CCCOc1ccc2nc(NC(=O)OC)[nH]c2c1 | – | 150 nM (active)
22 | O=S1(=O)c2cccc3cccc(c23)N1CCCN1CCN(c2ccc(F)cc2)CC1 | -2.37% | –
23 | CCCCCCCCCO | 14.3% | –
24 | NCCCN(CCO)CCO | 6.28% | –
25 | CC1(C)[C@H]2CC[C@]1(C)[C@H](O)C2 | – | inactive
26 | O=C(Cl)c1c(Cl)cccc1Cl | 15% [at 95.3 µM] | –
27 | C[C@@H](C1=C(CCN(C)C)Cc2ccccc21)c1ccccn1 | 5.09% | –
28 | c1ccc(CNCc2ccccc2)cc1 | -11% | –
29 | COc1ccc(C(C)=O)cc1 | 14.6% [at 95.3 µM] | –
30 | Cc1ccccc1N=Nc1ccc(N=Nc2c(O)ccc3ccccc23)c(C)c1 | 6.38% | –
31 | CCCCCCOC(=O)CCC | 9.94% | –
32 | N[C@H]1C(O)O[C@H](CO)[C@H](O)[C@@H]1O (stereo not given in full) | 10.4% | –
33 | CCCC[C@H]1CN(CC2CCOCC2)C(=O)OC12CCN(C1(C)CCN(C(=O)c3c(C)ncnc3C)CC1)CC2 | -9.94% | –
34 | CCCCCc1ccc(N)cc1 | 7.47% | –
35 | O=C(/C=C/c1ccc(O)c(O)c1)O[C@@H]1C[C@](O)(C(=O)O)C[C@@H](O)[C@H]1O | -13.7% [at 95.3 µM] | –
36 | CC1=CCC(C(C)C)C=C1 (stereo not given) | 20.5% | –
37 | CCC(C)N(C)C(=O)c1cc2ccccc2c(-c2ccccc2Cl)n1 (stereo not given) | -12.4% | –
38 | CC(CN)CCCN (stereo not given) | 9.73% | –
39 | O=C(O)Cn1c(C(=O)Nc2nc(-c3ccccc3Cl)cs2)cc2ccccc21 | 2.62% | –
40 | CCCC(=O)OCC | 15.5% | –
